The text below walks through data of ChEMBL document CHEMBL3988442, “University of Dundee, Small-Polar-MMV Screening Library” (2021).

Hit rate of the full screen: of about 48,000 compounds, about 13,000 (27%) showed an effect of 50% or more. The list shows a part of the results.

The experiment concerns Wolbachia pipientis. Nature of the experiment: Anti-Wolbachia Cell-Based Screen. In kind it is functional. Also on record: scale not given: in the data most compounds retested in dose-response had high values. Conditions: 5 µM.
As for `CNC(=O)C(C)NC(=O)c1cc(COc2ccc(OC)cc2Cl)[nH]n1` (centres undefined), the “Percent Effect” value is on record as -6.822%.

Consider `CCCOC(=O)NCCC1CN(c2cnn(C)c(=O)c2)CCO1` (centres undefined), for which the “Percent Effect” value came out at 96.42%. Regarding `Cc1ccc(OCC2CCCN(C(=O)CN3CCOCC3)C2)cc1` (centres undefined), the “Percent Effect” value was found to be -2.27%. To `O=C(c1cc(C2CC2)[nH]n1)N1CCCC(n2cncn2)C1` (centres undefined) belongs 0.773%; to `CN1CCC(c2cc(CCO)ncn2)C1` (centres undefined), 105.5%. To `Cn1cncc1CN1CCC2(CC1)CCN2c1ncccn1` belongs 0.5048%; to `O=C1NC2(CCN(C(=O)c3ccc(Cl)cn3)CC2)CC1c1ccccc1` (centres undefined), -25.51%; to `Cc1nc(-c2cnn(C)c2)nc2c1CN(C(=O)c1cccn1C)CC2`, -11.99%. In the case of `CC(C)(CNC(=O)C1(c2ccccc2)CCOCC1)C(=O)O`, the “Percent Effect” value is 1.32%. Under `Cc1nn(C)c(C)c1CC(=O)NCc1cccnc1OC1CCCC1` stands 8.742%. To `CS(=O)(=O)NC1CCN(C(=O)NCc2cccnc2)CC1` belongs 127.5%; to `COc1ccnc(N2CCN(C(=O)c3csnn3)CC2)n1`, -4.272%; to `CCCn1ncnc1C(C)NC(=O)CC1CCN(C(C)C)CC1` (centres undefined), -1.645%.

`CNC(=O)NC(=O)CN1CCCN(CC(F)(F)F)CC1`: the “Percent Effect” value is 5.4%. Under `Cc1cc(C(=O)N2CCCC(n3nc(C)cc3C)C2)on1` (centres undefined) stands 6.311%. Under `CCN(C(=O)C(C)C)C(c1cccnc1)c1ccc2c(c1)CCO2` (centres undefined) stands 4.729%; under `CN(CC(=O)N1CCCC1c1noc(C2CC2)n1)S(C)(=O)=O` (centres undefined), -4.579%. `COCCN1CC(C(=O)N(C)Cc2ccc(Cl)s2)CC1=O` (centres undefined): the “Percent Effect” value is listed as 25.53%. Consider `O=C(CCc1nc(Cl)n[nH]1)N1C[C@H](CO)C[C@H](CN2CCCC2)C1`, for which the “Percent Effect” value is on record as -2.773%.

Consider `COCCNc1nc(-c2ccc(S(=O)(=O)N3CCCCCC3)cc2)cs1`, for which the “Percent Effect” value is given as -3.577%. Under `OCC1(CC2CCCCO2)CCN(c2cnc3ccccc3n2)CC1` (centres undefined) stands -13.06%; under `CC(C)c1nnc2n1CCN(C(=O)c1ccccc1OCC1CC1)C2`, -3.948%; under `Cc1nccn1C1CCCN(C(=O)c2ccc(N3CCCC3)nn2)C1` (centres undefined), -4.751%. To `COc1ccc(C(C#N)NC(=O)Cc2ccc(F)c(F)c2)c(OC)c1` (centres undefined) belongs 86.82%. Under `Cc1ncsc1CN1CC[C@H](O)[C@@H](n2cnc3c(N)ncnc32)CC1` stands 93.47%. As for `CC(C)Oc1ccccc1CNC(=O)N1CCC(n2cncn2)CC1`, the “Percent Effect” value was 15.2%. For the molecule `Cc1c(CN2CCCC2c2cncc(CN3CCCC3)n2)cnn1C` (centres undefined), the “Percent Effect” value amounted to 74.36%. Consider `O=S(=O)(NCCNc1cc(-n2cccn2)ncn1)c1cccs1`, for which the “Percent Effect” value was 12.03%. Under `CNC(=O)c1cc2c(nc1NCC(C)C)CCN(CCOC)CC2.O=C(O)C(F)(F)F.O=C(O)C(F)(F)F` stands 1.626%; under `Cc1noc(CCCC(=O)N2CSCC2C(=O)NCC2CC2)n1` (centres undefined), 8.382%.

As for `Cc1ccc(NC2CCN(C(=O)COC3CCCC3)CC2)nn1`, the “Percent Effect” value is on record as 70.65%. Regarding `Cc1nn(Cc2ccc(F)cc2)c2[nH]nc(N)c12`, the “Percent Effect” value is recorded as 12.93%. To `COc1ccccc1OCC(=O)N1C[C@@H]2CN(C)CCO[C@@H]2C1.O=C(O)C(F)(F)F` belongs -10.13%; to `CCN1CC2(CCC1=O)CCN(Cc1cc(F)ccc1Cl)CC2`, -6.305%; to `COc1cccc(CN2C[C@H]3CC[C@H]2C3)c1OCCN1CCOCC1`, 3.067%. For `CCc1ccccc1OCCN(C)C(=O)CCN1CCCCO1`, the “Percent Effect” value was -13.9%.

Take `CN(C)Cc1csc(-c2nccn2CCc2cccnc2)c1`: the “Percent Effect” value is listed as -6.294%.

Regarding `O=C(O)C(F)(F)F.O=C(c1ccnnc1)N1C[C@H](Oc2ccccn2)[C@H]2OCCC[C@H]21`, the “Percent Effect” value came to 96.83%. Under `CCc1nc(NC(=O)NCCc2cscn2)nn1C` stands -7.78%; under `CC(C)c1noc(CC[C@@H]2CCCN3CCCC[C@H]23)n1`, 17.3%; under `Cc1nc(N(C)C)ncc1C(=O)NCCCn1nccc1C1CC1`, -2.183%.

In the case of `COc1ccc(CN2CCc3c(CNC(=O)CC#N)nn(C)c3C2)cc1.O=C(O)C(F)(F)F.O=C(O)C(F)(F)F`, the “Percent Effect” value is on record as 8.44%. Under `Cc1cc(C)n(CC2CCCN2C(=O)Cc2csc(C)n2)n1` (centres undefined) stands -5.348%.

On to `CC(C)CN1C(=O)C2(CCN(Cc3nccs3)C2)c2ccccc21.O=C(O)C(F)(F)F` (centres undefined), for which the “Percent Effect” value was determined as 21.56%. Under `Cc1c(C2CCCN(C(=O)C3CC3)C2)n2c(nc1=O)CCC2.Cl` (centres undefined) stands 11.8%; under `N#Cc1ccccc1NC(=O)c1ccc2c(c1)OCO2`, 136.5%; under `c1cc(-c2c[nH]c([C@@H]3COCCN3Cc3ncc[nH]3)n2)ccn1`, -5.75%. To `Cc1ccc(NC(=O)c2nc3c(s2)CCCN3C(C)C)cn1` belongs 4.841%; to `O=C(O)C(F)(F)F.O=C(O)C(F)(F)F.c1cncc(N2CCCn3nnc(CN4CCCCC4)c3C2)c1`, 109.4%. Under `Cc1oc(C)c(C(=O)N2CCN(Cc3cscn3)CC2)c1C` stands 159.3%. As to `O=C(CCC(F)(F)F)NCC1CCCS1` (centres undefined), the “Percent Effect” value is reported as -25.1%. To `O=C(CNCC1(O)CCCN(Cc2cccc(F)c2F)C1=O)NC1CC1` (centres undefined) belongs -1.283%. To `CCOC(=O)CN1CCC2(CCCN(CCOc3ccccc3)C2)C1` (centres undefined) belongs 101.8%; to `O=C(Cc1cccc(O)c1)NC1CCN(c2cccc(Cl)c2)C1` (centres undefined), 1.358%; to `CCc1cnc(N2C[C@H]3C[C@H](C(=O)NC)[C@@H](C2)O3)nc1`, 2.577%. To `Cc1cc(C)n(CCCn2cncc2-c2ccc3c(c2)CC(C)N3C)n1.Cl` (centres undefined) belongs 95.59%. In the case of `Cc1cc(C(=O)N2CCc3c(ncn3CCc3ccccc3)C2)on1`, the “Percent Effect” value is given as 8.742%.

In the case of `COc1cc(F)ccc1C(C(=O)O)N(C)CCN1CCOCC1` (centres undefined), the “Percent Effect” value is recorded as -4.538%. Take `CCNC(=O)NC(=O)CNC1(c2noc(C)n2)CCCC1`: the “Percent Effect” value stood at 91.61%.

In the case of `CC(C)(C)c1n[nH]cc1CNC1CCC(O)CC1` (centres undefined), the “Percent Effect” value turned out to be 81.49%. To `CCOC(=O)CC1CCCCN1C(=O)CCc1cc(Cl)no1` (centres undefined) belongs -3.772%; to `CC(C(=O)Nc1ccnn1C(C)C)N1CCCN(c2nccs2)CC1` (centres undefined), 10.48%; to `O=c1n(CCn2cccc2)nc(C2CCNCC2)n1Cc1ccccc1`, -16.93%. Under `COc1ccncc1NCc1cscn1` stands 0.2861%.
